From PubChem BioAssay
In the library only some 19% were active in any assay of this set; here they are far more common.
IL1B secr inh: blocks inflammasome-driven IL-1 beta release. activity change, % at 57.5 µM. 4.7% of 360,000 active. THP-1 LPS/ATP IL-1B secretion, AlphaLISA, 16 h; active compounds read low. AID 743279; in the data active = activity change below about -50%; inconclusive = mostly about -30% to -49%; also: % is scaled to controls: 0 for no effect and ±100 for the full control effect
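Secreted IL-1B measured by AlphaLISA bead assay after 16 h compound exposure of THP-1 cells; compounds (final up to 57.5 uM) added 1 h before LPS (250 ng/mL) and ATP (1.25 mM) stimulation; lower signal means less secretion.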
MCF10A rereplic: inducers of DNA re-replication in MCF 10A breast cells | MCF 10A DNA re-replication, Hoechst nuclear intensity, 48 h | Potency, µM (top dose mostly 46.1 µM), for inactives: at the top dose activity, positive = re-replication, actives largely listed as activators | 2.9% of 350,000 active | AID 624296; also: potency is read from the fitted curve at half-maximal effect; % of control where 0% means no effect; nearly all actives have a fitted effect of over 50% in size
BCR signal inh: blocks chronic active B-cell receptor signaling; ABC-DLBCL IkBa-CBG/CBR reporter, luminescence ratio, 4 h; Potency, µM (series often up to 46.1 µM), for inactives: top-dose activity change, negative = inhibition, usual class: inhibitors; 0.05% of 340,000 active; AID 493014; active = well fitted inhibition curve with a large enough effect in the signal ratio, with a control signal flat, not every such curve was filed as active; inconclusive = small, poorly fitted or top-dose-only effect, or effect the other way, or a change in a side signal; the % refers to the signal ratio;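 also: potency is read from the fitted curve at half-maximal effect; plate controls were basal doxycycline-induced cells for no effect and cells given 10 µM MG132 for full effect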
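Cell line TMD8 (human ABC DLBCL), stably expressing tet-inducible CBG68-IkBa fusion and CBR; IMDM/0.5% FBS; cpd up to 46 uM; dox induction, 4 h, 37C/5% CO2; dual luminescence; green/red ratio; MG132 control.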
TDP1 cell noCPT: qHTS for Inhibitors of human tyrosyl-DNA phosphodiesterase 1 (TDP1): qHTS in cells in absence of CPT. DT40 Tdp1-/- hTDP1 cells, no CPT, ATP luminescence, 48 h. Potency, µM (top dose mostly 46.2 µM), inactives show top-dose activity change, negative = growth inhibition, hits mostly inhibitors. 15% of 420,000 active. AID 686978, 2013; also: potency is read from the fitted curve at half-maximal effect; % is scaled to controls: 0 for no effect and ±100 for the full control effect; nearly all actives have a fitted effect of over 55% in size
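Seeded 400 DT40-hTDP1 cells/well (vehicle DMSO, no 20 nM CPT); pinned compounds; ≥48 hr at 37 °C; CellTiter-Glo luminescence as viability measure.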
DT40 TDP1 CPT: DT40-hTDP1 cell growth loss with CPT | 12% of 420,000 active | Potency, µM (titrated, usually from 46.2 µM), for inactives: at the highest dose activity change, negative = growth inhibition, usual class: inhibitors | chicken DT40 Tdp1-/-;hTDP1 cells + 20 nM CPT, ATP luminescence, 48 h; also: potency is read from the fitted curve at half-maximal effect; % is scaled to controls: 0 for no effect and ±100 for the full control effect; nearly all actives have a fitted effect of over 55% in size
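Chicken DT40 Tdp1-/- cells complemented with human TDP1, 400 cells/well, exposed to compounds plus 20 nM camptothecin for at least 48 h at 37 C; viability read as ATP content by CellTiter-Glo luminescence.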
SW480 rereplic: inducers of DNA re-replication in SW480 colon cancer cells; SW480 DNA re-replication, Hoechst DNA content imaging, 48 h; Potency, µM (highest dose often 46.1 µM), without a hit: at the top dose re-replication activation, most hits filed as activators; 1.8% of 340,000 active; AID 624297; also: potency is read from the fitted curve at half-maximal effect; % of control where 0% means no effect; nearly all actives have a fitted effect of over 55% in size
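DNA re-replication was detected as more nuclei of elevated Hoechst intensity after 48 hr exposure to compound (23 nL pinned per well of 250 cells).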
* hit, by the source's call; u = inconclusive; x = no result shown; [ ] = another dose, or the depositor's remark. Unless noted, calls follow the shape of the dose curve; as a rule, active = well fitted curve in the direction sought with a large enough effect; inconclusive = small, poorly fitted or top-dose-only effect, or another doubt; inactive = no such curve, though single readings can be large; an effect the other way counts as inactive or inconclusive.

SMILES	IL1B secr inh	MCF10A rereplic	BCR signal inh	TDP1 cell noCPT	DT40 TDP1 CPT	SW480 rereplic
O=[N+]([O-])CCO	22	-4%	-3%	-15%	-13%	-25%
Cc1ccc(NC2=NCCCS2)c(C)c1C	-11	13%	0%	u	-9%	-5%
COC1CC2C=C(C)C=CC=CC(=O)NC(c3ccccc3)CC=CCCC(O)CC(=O)C2=C1O (configuration not stated)	-113*	x	x	0.52µM*	0.46µM*	x
CCN1C(=O)/C(=C/c2ccc3c(c2)CCN3CCCCl)C(=O)NC1=S	-19	-2%	2%	23µM*	u	-6%
COc1c(C)cc(C(=O)C2CCCN(Cc3ccccn3)C2)cc1C (configuration not stated)	12	u	u	18µM*	u	-1%
CCC(=O)C1=C(c2cccc([N+](=O)[O-])c2)N(C(=O)CC)n2c(nnc2C2CCCCC2)S1	x	x	12%	4.1µM*	3.3µM*	x
COC(=O)C1=C(c2cccc(OC)c2OC)C[C@@H]2CC[C@H]1N2C(=O)NCc1ccc(C(F)(F)F)cc1	-3	15%	x	u	-3%	-8%[9.22 µM]
O=C1NC2CCCCN2C12CCN(CCCN1c3ccccc3CCc3ccc(Cl)cc31)CC2 (configuration not stated)	x	x	x	24µM*	u	x
O=c1[nH]c(=O)n(-c2ccccc2F)c(O)c1C=NCCC1=CCCCC1	-21	10%	u	u	11%	7%
O=C1NC(=O)N(Cc2ccco2)C(=O)/C1=C/C=C/c1ccco1	-100*	18µM*	0%	9.2µM*	7.3µM*	u
CCCN1CCc2cccc3c2[C@H]1Cc1ccc(O)c(O)c1-3	-3	u	x	u	-85%	22%
COc1ccc(CCn2c(O)c(/C=N/NC(=O)c3ccncc3)c(=O)[nH]c2=O)cc1OC	26	2%	6%	3%	1%	u
COc1cc(/C=C2\C(=O)NC(=O)N(c3ccccc3)C2=O)c([N+](=O)[O-])cc1OC	7	3%	3%	-7%	-6%	0%
CCC1(CCC(C)C)C(=O)NC(=S)NC1=O	10	-21%	x	-5%	7%	-21%
CC1CCC2[C@@H](C)C(=O)OC3O[C@]4(C)CCC1C32OO4 (some centres not stated)	-10	10%	x	7.3µM*	u	0%
CCCSP(=O)(OCC)SCCC	x	x	x	-13%[92.5 µM]	6%[92.5 µM]	x
Cc1cccc(N2C(=O)NC(=O)/C(=C/c3ccc([N+](=O)[O-])o3)C2=O)c1	-1	6%	21%	u	u	-19%
COC(=O)C1=C(c2ccc(F)cc2OCc2ccccc2)C[C@@H]2CC[C@H]1N2C(=O)NCc1ccccc1Br	-12	2%	-8%	16µM*	u	2%
CN(C)CCSC1c2ccccc2CSc2ccccc21 (configuration not stated)	-2	u	x	u	u	u
COC(=O)C1=C(c2ccc(F)cc2OCc2ccccc2)C[C@@H]2CC[C@H]1N2C(=O)NCc1ccccc1C(F)(F)F	-23	u	0%	u	u	13%
COC(=O)c1ccc(NC(=O)CSc2nc3ccc(N4C(=O)C5C6C=CC(C6)C5C4=O)cc3s2)cc1 (configuration not stated)	u	u	u	18µM*	21µM*	0%
CC(=O)O[C@]1(C)C(=O)OC/C2=C/CN(C)CCC(OC(=O)[C@@](O)(C(C)O)C[C@H]1C)C2=O (some centres not stated)	-4	-1%	0%	16%	19%	-8%
C[N@+]12CCCC[C@@H]1CCC(=C(c1cccs1)c1cccs1)C2	x	x	x	19µM*	27µM*	x
COC(=O)C1=C(c2ccccc2OCc2ccccc2)C[C@@H]2CC[C@H]1N2C(=O)NCc1ccc(F)cc1	u	25%	u	u	u	u
O=C(NC(=O)c1c(F)cccc1F)Nc1ccc(Cl)cc1	x	x	x	-7%	-9%	x
SMILES	IL1B secr inh	MCF10A rereplic	BCR signal inh	TDP1 cell noCPT	DT40 TDP1 CPT	SW480 rereplic
COC(=O)C1=C(c2cccc(OC)c2OC)C[C@@H]2CC[C@H]1N2C(=O)NCc1ccc(F)cc1	3	0%	x	-16%	-26%	1%
COc1ccc(-c2n(-c3ccccn3)c3ccccc3[n+]2-c2ccccn2)cc1	0	1%	-1%	13µM*	13µM*	-6%
O=C1C(=O)c2cccc3cccc1c23	5	-1%	u	0.65µM*	0.58µM*	u
COc1ccccc1-n1c(-c2ccccc2)nc2ccccc2c1=O	12	-2%	-15%	u	16µM*	-3%
O=C1C2CCN(CC2)C1Cc1ccc(OCCOc2ccccc2)cc1 (configuration not stated)	19	u	0%	u	29µM*	-5%
CCOc1ccc(-c2cc(C)[n+](CCN3CCOCC3)c(-c3ccc(OCC)cc3)c2)cc1	x	15%	u	1.3µM*	1.5µM*	u
CN1C(=O)C(=Cc2cn(CC#N)c3ccccc23)C(=O)N(C)C1=O	-9	5%	2%	6%	1%	3%
C[C@]12CC[C@H](OS(=O)(=O)O)CC1=CCC1C2CC[C@]2(C)C(=O)CC[C@@H]12 (some centres not stated)	x	-3%	x	x	x	-1%
C#C[C@]1(O)CC[C@H]2[C@@H]3CCC4=CC(=O)CCC4(C)[C@H]3CCC21C (some centres not stated)	x	2%	x	x	x	1%
C[C@H](NC(=O)N1C[C@H]2C[C@@H](C1)c1cccc(=O)n1C2)C(=O)Nc1ccccc1F	-5	28%	-7%	-2%	1%	6%
C=C(C)[C@@H]1CC[C@]2(C(=O)O)CC[C@]3(C)[C@H](CC[C@@H]4[C@@]5(C)CC[C@H](O)C(C)(C)[C@@H]5CC[C@]43C)[C@@H]12	60	u	-2%	3.7µM*	5.8µM*	-2%
